Screens from PubChem BioAssay.
SARS PLpro yeast – SARS-CoV PLP inhibition in yeast | S. cerevisiae expressing SARS-CoV PLpro, growth rescue | Potency, µM (titrated, usually from 32.9 µM), for the others: at the highest dose activity, positive = growth rescue, hits mostly activators | 330,000 compounds, 0.19% hits | AID 485353; calls by dose curve; also: potency is read from the fitted curve at half-maximal effect; 0% is about no effect; nearly all actives have a fitted effect of over 55% in size
CHX counter – counter-screen hit for Shiga toxin inhibitors, cycloheximide | cell reporter, cycloheximide protein synthesis inhibition counterscreen | max response, % | 300,000 compounds, 12% hits | AID 2314; in the data active = max response mostly above about 13%, no sharp cut-off; inactive = mostly below about 14%; also: read at 38.3 µM for the half of the compounds with a filed dose; 0% is about no effect
AMA1-RON2 inh – inhibitors of Plasmodium falciparum AMA1-RON2 interaction; AlphaScreen AMA1-biotinylated RON2 peptide binding; Potency, µM (top dose mostly 58.2 µM), for inactives: top-dose activity change, negative = inhibition, hits mostly inhibitors; 360,000 compounds, 0.2% hits;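 also: potency is read from the fitted curve at half-maximal effect; 0% = vehicle wells and -100% = peptide control; nearly all actives have a fitted effect of over 45% in size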
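AMA1 (3D7) with his tag at 25 nM final met compounds first, then biotinylated RON2 peptide at 25 nM; detection used donor plus acceptor beads, 10 µg/mL apiece, read by AlphaScreen after 30 min at room temperature.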
Pf growth 96h – P. falciparum growth inhibition at 96 hour, primary screen for plastid delayed-death inhibitors; Potency, µM (series often up to 28.7 µM), for the others: at the top dose activity change, negative = inhibition, hits mostly inhibitors; 320,000 compounds, 6.9% hits; P. falciparum luciferase reporter growth, 96 h; also: potency is read from the fitted curve at half-maximal effect; % is scaled to controls: 0 for no effect and ±100 for the full control effect
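Luminescence readout: decreased luciferase signal marks inhibited growth of reporter-expressing P. falciparum in infected red cells (2% hematocrit, 0.05% parasitemia final), exposed to compound two generations (96 h, 37 C, 5% CO2).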
Shiga inhibitor – inhibitors of Shiga toxin in Vero cells | 290,000 compounds, 9.2% hits | AID 2315 | Vero cells, Shiga toxin protein synthesis inhibition reporter | inhibition, % at 38.7 µM; in the data active = inhibition mostly above about 28%, no sharp cut-off; inactive = mostly below about 43%; also: 0% is about no effect
Pf growth 48h – inhibits P. falciparum growth in the first generation, 48 h; P. falciparum luciferase growth in erythrocytes, 48 h; Potency, µM (titrated, usually from 28.7 µM), without a hit: at the top dose activity change, negative = inhibition, most hits filed as inhibitors; 310,000 compounds, 5.9% hits; also: potency is read from the fitted curve at half-maximal effect; % is scaled to controls: 0 for no effect and ±100 for the full control effect
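In quantitative HTS format, infected erythrocytes bearing luciferase-reporter parasites were treated for a single generation at 37 C. Luminescence after adding detection reagent served as the growth measure.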
* marks the source's active call; other numbers are inactive results; ? = inconclusive; nt = not tested or not shown; [ ] = another dose, or the depositor's remark. Shown are actives, neighbours in structure and some others; about 19% of the full set was active somewhere. Unless noted, calls follow the shape of the dose curve; as a rule, active = well fitted curve in the direction sought with a large enough effect; inconclusive = small, poorly fitted or top-dose-only effect, or another doubt; inactive = no such curve, though single readings can be large; an effect the other way counts as inactive or inconclusive.

SMILES | SARS PLpro yeast | CHX counter | AMA1-RON2 inh | Pf growth 96h | Shiga inhibitor | Pf growth 48h
Cc1ccc(C)c(NC(=S)NC2CC3CCC(C2)N3Cc2ccco2)c1 (stereo unspecified) | 3% | -1 | -1% | 12µM* | -6 | ?
O=C(OCC(=O)N1CCCCCC1)c1cccc(Cl)c1 | 13% | nt | 1% | 6% | nt | -14%
COc1ccc([N+](=O)[O-])cc1N(CC(=O)N1CCN(Cc2ccccc2)CC1)S(C)(=O)=O | 0% | 1 | -20% | 19% | -3 | 34%
Cc1c(Br)c([N+](=O)[O-])nn1C(C)C(=O)N1CCc2ccccc2C1 (stereo unspecified) | 1% | 27* | -5% | -3% | 30* | 202%
COc1ccccc1C(=O)NNC(=O)c1cccc(F)c1 | -10% | 51* | 5% | 79% | 88* | 120%
COc1ccc(CNC(=O)c2cc(-c3ccccc3OC)on2)cc1 | -5% | -2 | 0% | ? | 33 | -4%
CCOC(=O)c1cccc(NC(=O)c2cc3ccccc3o2)c1 | -6% | 49* | 0% | 0% | 57* | 108%
CCOC(=O)c1sc2nc(N3CCOCC3)c3c(c2c1N)CCCC3 | 1% | -3 | 5% | 1µM* | -10 | 28%
O=C(CSc1ncn[nH]1)c1ccco1 | -5% | -4 | 19% | -28% | -7 | 1%
Cc1cc(C(=O)N2CCc3ccccc3C2)n[nH]1 | -2% | 24* | 9% | -15% | 53* | 55%
O=C(NCCc1ccccc1)C(=O)Nc1ccc([N+](=O)[O-])cc1 | 0% | -2 | -27% | -28% | 37 | 25%
CCN1CCN(Cc2cc(=O)oc3ccc(Cl)cc23)CC1 | -2% | 1 | 18% | -18%[5.75 µM] | 12 | 15%
OC1CCN(c2cc(-c3ccccc3)nc3cc(-c4ccc(F)cc4)nn23)CC1 | -2% | -3 | 4% | 20% | -14 | ?
CC1(C(=O)NS(=O)(=O)c2ccc(C#N)cc2)CCN1C(=O)Cc1ccsc1 (stereo unspecified) | nt | nt | 1% | nt | nt | nt
COc1cccc(-n2c(Cc3cc(=O)[nH]c(=O)[nH]3)nnc2SCC(=O)NC2CCCCC2)c1 | -3% | -3 | 7% | ? | 16 | nt
O=C(Nc1ccc(Cl)cc1)c1cccc(S(=O)(=O)Nc2ccccn2)c1 | -3% | 4 | -5% | 13µM* | 2 | 12%
COc1ccc(OC)c(C2NC(=O)c3sc(=S)n(-c4ccccc4)c3N2)c1 (stereo unspecified) | 11% | 4 | ? | nt | 4 | 1%
COC(=O)CC(c1ccc(C#N)cc1)n1c(C)ccc1C (stereo unspecified) | 0% | -2 | -4% | 13µM* | 1 | 9.3µM*
O=C(Nc1ccccc1O)c1ccc2c(c1)C(=O)N(N1C(=O)c3ccccc3C1=O)C2=O | -2% | 0 | 1% | 9.3µM* | -9 | 7%
CCc1ccc(NC(=O)c2cc(C(C)C)on2)cc1 | -8% | 36* | -8% | -5% | 65* | 222%
CC(=O)O/N=C(\N)c1cnn2c(C(F)(F)F)cc(C(F)(F)F)nc12 | 2% | 1 | -9% | 24% | -2 | -2%
CCOc1ccc2c(c1)C(C)=CC(C)(C)N2 | 6% | nt | ? | ? | nt | -2%
CC(=O)c1ccc(OCc2cc(C(=O)N3CCCCCCC3)no2)cc1 | -3% | 57* | -3% | 13µM* | 57* | -10%
COc1cccc(C(=O)OCC(=O)NCC2CCCO2)c1 (stereo unspecified) | 4% | nt | 16% | nt | nt | nt
COc1ccc(CNC(=O)CCC(=O)N2CCN(S(=O)(=O)c3ccc(Cl)cc3)CC2)cc1 | 0% | -2 | -3% | ? | -16 | -30%
SMILES | SARS PLpro yeast | CHX counter | AMA1-RON2 inh | Pf growth 96h | Shiga inhibitor | Pf growth 48h
COCCn1nnnc1C(c1ccc(Cl)cc1)N1CCSCC1 (stereo unspecified) | -2% | 6 | 14% | nt | -11 | -21%
CCc1c(C)c(C#N)c2nc3ccccc3n2c1NCCOC | -2% | 3 | -9% | ? | 15 | 1.7µM*
COc1cccc(/C=N/NC(=O)C(=O)N2CCCCCC2)c1O | 6% | 21* | 76% | 50% | 15 | -5%
Cc1ccc(S(=O)(=O)N2CCN(c3ccccc3)CC2)cc1C(=O)NC1CCCCC1 | -2% | 2 | -3% | ? | -24 | -18%
CN1C(=O)N(C)C2(c3ccccc3)Nn3c(s/c(=C/c4ccco4)c3=O)=NC12c1ccccc1 (stereo unspecified) | 0% | 5 | -4% | 128% | -16 | 12µM*
O=[N+]([O-])c1ccc(/C=N/N=C/c2ccc([N+](=O)[O-])o2)o1 | -20% | 10 | -19% | -5% | 6 | 4.1µM*
CCN1C(=O)[C@@H]2[C@@H](c3ccc(-c4ccc(C(C)=O)cc4)c(OC)c3)N3CCC[C@@]3(C(=O)OC)[C@@H]2C1=O | -3% | nt | -17% | 6.6µM* | nt | 10µM*
CC(Sc1ccc(S(=O)(=O)N2CCN(C)CC2)cn1)C(=O)Nc1cccc(Cl)c1Cl (stereo unspecified) | nt | nt | -19% | nt | nt | nt
CCCOC1CCCN(C(=O)CCc2nnc(CCCCc3ccccc3)o2)C1 (stereo unspecified) | -1% | 34* | -2% | ? | 41* | ?
CCc1ccc(NC(=O)c2cc(-c3ccc(OC)cc3)on2)cc1 | 1% | 64* | 1% | ? | 41* | nt
COc1ccc2cc1Oc1ccc(cc1)C[C@H]1c3cc(c(OC)cc3CCN1C)Oc1c(OC)c(OC)cc3c1[C@@H](C2)N(C)CC3 | 8% | nt | -29% | 1.5µM* | nt | 2.3µM*
CC(=O)c1ccc(OCc2cc(C(=O)N3CCC(Oc4ccccc4C)CC3)no2)cc1 | -5% | 90* | -2% | ? | 143* | ?
CCOc1cccc(C(=O)Nc2cccc(C(=O)NC(C)(C)C)c2)c1 | -2% | 6 | 9%[2.32 µM] | 8% | -7 | -6%
COC(=O)c1ccc(SCc2cnc(Cl)s2)cc1 | -3% | 30* | 13% | 7% | 130* | 30%
COc1ccccc1N1CCN(C(=O)CCc2nnc3ccc(N4CCCC4)nn23)CC1 | -2% | -2 | 1% | ? | 7 | -4%
Cc1ccc(NC(=O)CSc2ncc3ccccn23)cc1C | 0% | 39* | 28% | 91% | 130* | 25%
O=C(Oc1ccc(Cl)c2cccnc12)N1CCOCC1 | 1% | -2 | -12% | ? | -9 | 20%
Oc1ccccc1N=Nc1nc(-c2ccccc2)c(-c2ccccc2)[nH]1 | -42% | -2 | ? | 2.1µM* | 14 | nt
O=C(O)CCN1CCc2ccccc2C1c1ccncc1 (stereo unspecified) | 3% | -8 | 0% | 32% | 2 | 33%
COc1cc(CCC(=O)Nc2nnc(C)s2)cc(OC)c1OC | 3% | -3 | 1% | -7% | -10 | 14%
N#Cc1ccc(CSCC(=O)O)cc1 | -2% | -1 | -1% | -6% | -12 | 10%
CCOC(=O)N1CCN(C(=O)c2noc(C(C)C)c2[N+](=O)[O-])CC1 | -2% | -2 | 14% | ? | -12 | ?
